Counter-ions that a name gives are not always drawn. In all, about 1,900 compounds were measured (“relative cell viability (CellTiter-Glo), compound plus cabozantinib, relative to the cabozantinib arm (arm median 1.05; reference not stated)”: median about 1.1, lowest 2% from about 0.15 on). The sample holds the lowest values, similar compounds and a random draw of the others, so the mix is not that of the screen.

Here are results for 16 compounds from the supplement of paper PMC9399229.

The subject of this assay is Hep3B. Nature of the assay: relative cell viability (CellTiter-Glo), compound plus cabozantinib, relative to the cabozantinib arm (arm median 1.05; reference not stated) (fraction); higher = more viable cells (less growth inhibition). The note with it: cabozantinib 2 µM; 4 days.
As for `COC(=O)N[C@H](C(=O)N1CC2(CC2)C[C@H]1c1nc(-c2ccc3c(c2)C(F)(F)c2cc(-c4ccc5[nH]c([C@@H]6[C@H]7CC[C@H](C7)N6C(=O)[C@@H](NC(=O)OC)C(C)C)nc5c4)ccc2-3)c[nH]1)C(C)C` [Ledipasvir (GS5885)], the relative cell viability is 1. `FC(F)(F)c1ccc(CNc2ccc(Cc3c[nH]c4ncc(Cl)cc34)cn2)cn1` [Pexidartinib (PLX3397)]: the relative cell viability stood at 1.07. Regarding `C[C@H]1COC2=C1C(=O)C(=O)c1c2ccc2c1CCCC2(C)C` [Cryptotanshinone], the relative cell viability amounted to 0.918.

As for `C=CC(=O)Nc1cccc(Nc2nc(Nc3ccc(N4CCN(C(C)=O)CC4)cc3OC)ncc2C(F)(F)F)c1`, the relative cell viability is 0.831. For `COc1nc(C)cnc1NS(=O)(=O)c1cccnc1-c1ccc(-c2nnco2)cc1` [Zibotentan (ZD4054)], the relative cell viability is 1.22.

Regarding `C/C(=N\NC(=S)N1CCC1)c1ccccn1`, the relative cell viability amounted to 0.0579.

For the compound `CC(=O)Nc1ccccc1` [Acetanilide], the relative cell viability was found to be 1.07. Take `CC1=CC(=O)c2ccccc2C1=O` [Menadione]: the relative cell viability stood at 1.05. For the compound `CC(C)(C)C(=O)Nc1ccc2c(c1)C(=O)C(=O)c1ccccc1-2`, the relative cell viability came out at 0.0959. Regarding `C[C@H]1O[C@@H](O[C@H]2[C@@H](O)C[C@H](O[C@H]3[C@@H](O)C[C@H](O[C@H]4CC[C@@]5(C)[C@H](CC[C@@H]6[C@@H]5C[C@@H](O)[C@]5(C)[C@@H](C7=CC(=O)OC7)CC[C@]65O)C4)O[C@@H]3C)O[C@@H]2C)C[C@H](O)[C@@H]1O` [Digoxin], the relative cell viability stood at 0.0999. Take `CO[C@H]1C[C@@H]2CC[C@@H](C)[C@@](O)(O2)C(=O)C(=O)N2CCCC[C@H]2C(=O)O[C@H]([C@H](C)C[C@@H]2CC[C@@H](OP(C)(C)=O)[C@H](OC)C2)CC(=O)[C@H](C)/C=C(\C)[C@@H](O)[C@@H](OC)C(=O)[C@H](C)C[C@H](C)/C=C/C=C/C=C/1C` [Ridaforolimus (Deforolimus, MK-8669)]: the relative cell viability was found to be 1.3.

With `CN/C(=N\CCSCc1nc[nH]c1C)NC#N` [Cimetidine], the relative cell viability came out at 0.986. The same measure for `COc1cccc2c1C(=O)c1c(O)c3c(c(O)c1C2=O)C[C@@](O)(C(=O)CO)C[C@@H]3O[C@H]1C[C@H](N)[C@H](O)[C@H](C)O1` [Doxorubicin (Adriamycin)]: 0.111. In the case of `COc1cccc2c1C(=O)c1c(O)c3c(c(O)c1C2=O)C[C@@](O)(C(=O)CO)C[C@@H]3O[C@H]1C[C@H](N)[C@@H](O)[C@H](C)O1` [Epirubicin HCl], the relative cell viability came to 0.045.

For `COc1cccc2c1C(=O)c1c(O)c3c(c(O)c1C2=O)C[C@@](O)(C(=O)CO)C[C@@H]3O[C@H]1C[C@H](N)[C@H](O[C@@H]2CCCCO2)[C@H](C)O1` [Pirarubicin], the relative cell viability was 0.178. In the case of `COc1cccc2c1C(=O)c1c(O)c3c(c(O)c1C2=O)C[C@@](O)(C(C)=O)C[C@@H]3O[C@H]1C[C@H](N)[C@H](O)[C@H](C)O1` [Daunorubicin HCl], the relative cell viability was determined as 0.0514.
